Screening data deposited in PubChem BioAssay by National Center for Advancing Translational Sciences (NCATS).
DT40 TDP1 no CPT – qHTS for Inhibitors of human tyrosyl-DNA phosphodiesterase 1 (TDP1): qHTS in cells in absence of CPT; DT40 Tdp1-/- hTDP1 cells, no CPT, ATP luminescence, 48 h; Potency, µM (top dose mostly 46.2 µM), inactives show at the highest dose activity change, negative = growth inhibition, usual class: inhibitors; 420,000 compounds, 15% hits; AID 686978, 2013; note: potency is the fitted concentration of half-maximal effect; nearly all actives have a fitted effect of over 55% in size
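Camptothecin absent (DMSO only). Human TDP1-complemented DT40 knockout cells, 400 cells/well, 37 °C for minimum 48 hr; ATP measured via CellTiter-Glo, 30 min dark incubation, luminescence.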
HT1080 IDH1KD tx – qHTS for induction of synthetic lethality in tumor cells producing 2HG: qHTS for the HT-1080-IDH1KD cell line | HT-1080 IDH1 knockdown viability, ATP luminescence, 48 h | AID 686971, 2013 | 360,000 compounds, 2% hits | Potency, µM (doses to about 46.1 µM), for inactives: at the highest dose activity, negative = toxicity, actives largely listed as cytotoxic;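 note: potency is the fitted concentration of half-maximal effect; 0% = DMSO wells and -100% = cell-free medium wells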
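After a 2 h attachment period, IDH1KD HT-1080 cells took pin-transferred compound for 48 h at 37 °C; ATP-based luminescence after 10 min room-temperature reagent incubation reported viability.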
DT40 TDP1 CPT – qHTS for Inhibitors of human tyrosyl-DNA phosphodiesterase 1 (TDP1): qHTS in cells in presence of CPT | chicken DT40 Tdp1-/-;hTDP1 cells + 20 nM CPT, ATP luminescence, 48 h | Potency, µM (top dose mostly 46.2 µM), for the others: at the top dose activity change, negative = growth inhibition, most hits filed as inhibitors | 420,000 compounds, 12% hits | AID 686979, 2013; note: potency is the fitted concentration of half-maximal effect; nearly all actives have a fitted effect of over 55% in size
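Chicken DT40 Tdp1-/- cells stably complemented with human TDP1 were seeded at 400 cells/well in medium containing 20 nM camptothecin, exposed to pin-transferred compounds, and grown at 37 °C for at least 48 hr. Viability was read as ATP luminescence.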
IL-1B inflam inh – qHTS for Inhibitors of Inflammasome Signaling: IL-1-beta AlphaLISA Primary Screen | activity change, % at 57.5 µM | THP-1 LPS/ATP IL-1B secretion, AlphaLISA, 16 h; hits give low values | AID 743279, 2014 | 360,000 compounds, 4.7% hits; in the data active = activity change below about -50%; inconclusive = mostly about -30% to -49%
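Secreted IL-1B measured by AlphaLISA bead assay after 16 h compound exposure of THP-1 cells; compounds (final up to 57.5 uM) added 1 h before LPS (250 ng/mL) and ATP (1.25 mM) stimulation; lower signal means less secretion.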
HT1080NT lethal – qHTS for induction of synthetic lethality in tumor cells producing 2HG: qHTS for the HT-1080-NT fibrosarcoma cell line | HT-1080-NT fibrosarcoma viability, CellTiter-Glo ATP luminescence, 48 h | Potency, µM (series often up to 46.1 µM), for inactives: at the highest dose activity, negative = less viability, most hits filed as cytotoxic | 360,000 compounds, 1.6% hits | AID 686970, 2013;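 note: NT is the 2HG producing partner of a matched IDH1 knockdown line; potency is the fitted concentration of half-maximal effect; 0% = DMSO-treated cells and -100% = media-only wells without cells; nearly all actives have a fitted effect of over 55% in size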
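Toxicity toward the 2HG-producing NT line was scored as %Activity, normalised to DMSO and no-cell wells, from CellTiter-Glo luminescence after 48 hours' treatment.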
Active calls of the source: *; i = inactive; ? = inconclusive; . = no result shown; [ ] = another dose, or the depositor's remark. Rows were chosen to be rich in hits. Some 19% of all compounds tested hit in one or more screens of this group. Unless noted, calls come from the whole dose curve; as a rule, active = well fitted curve in the direction sought with a large enough effect; inconclusive = small, poorly fitted or top-dose-only effect, or another doubt; inactive = no such curve, though single readings can be large; an effect the other way counts as inactive or inconclusive. Unless noted, % is set by controls: 0 for no effect and ±100 for the full control effect.

SMILES	DT40 TDP1 no CPT	HT1080 IDH1KD tx	DT40 TDP1 CPT	IL-1B inflam inh	HT1080NT lethal
COc1ccccc1NC(=O)Nc1nc(CC(=O)Nc2ccc(F)c(F)c2)cs1	15µM*	11%	?	-69*	-7%
COC(=O)c1cc(=O)n(Cc2ccc(F)cc2)c(=Nc2ccccc2)s1	?	-17%	?	?	-24%
NNC(=O)c1cccc(COc2ccc(Br)cc2)c1	?	2%	21µM*	i	3%
Cc1ccc(-n2c(O)c(C=Nc3cc(C)on3)c3ccccc3c2=O)c(C)c1	4.6µM*	-11%	1.6µM*	-15	-13%
CC(/C=C/c1ccccc1)=N/O	0%	5%	4%	-19	10%
Cc1nnc(N/N=C\c2ccc(-c3ccccc3[N+](=O)[O-])o2)n1N	?	-11%	?	103	0%
CCNC(=S)/N=C(\N)Nc1nc(C)c2cc(C)ccc2n1	?	1%	?	-91*	-4%
COc1ccc(-c2csc(N(CCCN3CCOCC3)C(=O)c3ccco3)n2)cc1	16µM*	-13%	18µM*	?	-22%
CN(Cc1ccccc1)C(=O)C1CCCN1S(=O)(=O)c1ccc(Cl)cc1 (stereo unspecified)	-18%	10%	?	-5	18%[9.24 µM]
COc1cccc(CCn2c(N)cc(=O)[nH]c2=S)c1OC	?	28%	?	.	6%
COC(=O)[C@@]12C[C@@H](CC(=O)N3CCCC3)C(=O)N(CCc3ccc(OC)c(OC)c3)C1=CCC(C)(C)C2	?	-1%	?	-5	1%
CCN(CC)CC(=O)c1c[nH]c2ccc(C)cc12	23µM*	-6%	21µM*	11	1%
COC(=O)C1CC2=C(CCC2=O)N(c2ccccc2)C1=O (stereo unspecified)	4%	4%	5%	32	13%
O=C(N/N=C/c1cc(Cl)ccc1O)c1cccnc1	1µM*	?	0.92µM*	234	?
COc1cc(OC)c2c(C)cc(=O)oc2c1C(CCN1CCN(c2ccccc2)CC1)c1ccc2c(c1)OCO2 (stereo unspecified)	21µM*	-13%	5.2µM*	48	-13%
COc1ccc(Cl)cc1NC(=O)CSc1nc(N2CCCCC2)nc(N2CCCCC2)n1	16µM*	9%	?	14	6%
O=C(NCCn1ccc2ccccc21)c1cccc([N+](=O)[O-])c1	23µM*	4%	29µM*	0	0%
CC(C)(C)n1nnnc1C(c1cccs1)N(Cc1ccccc1)Cc1cccnc1 (stereo unspecified)	26µM*	7%	21µM*	-4	8%
CC(C)C(NC(=O)c1ccc(F)cc1)C(=O)Nc1cccnc1 (stereo unspecified)	4%	26%	-3%	14	4%
COc1cccc(CN2CC(C(=O)N3CCN(c4ccc(Cl)cc4)CC3)CCC2=O)c1 (stereo unspecified)	21µM*	-8%	23µM*	i	-12%
CCOC(=O)C1CCN(c2ncnc3nc[nH]c23)CC1	-26%	8%	-1%	-56*	0%
CCOc1ccc(NC(=O)CSc2nnc(-c3ccncc3)n2-c2ccccc2)cc1	-12%	.	-1%	.	.
CCCCCOc1ccc(C(=O)N(Cc2ccco2)C2CCS(=O)(=O)C2)cc1 (stereo unspecified)	?	-18%	?	3	-5%
COc1cc(OC)cc(C(=O)N[C@H](C(=O)N2CCc3ccccc32)C(C)C)c1	?	?	?	25	-25%
COc1ccc(CNC(=O)c2oc3c(c2C)-c2nn(Cc4ccccc4Cl)cc2CC3)cc1	23µM*	.	?	.	.
SMILES	DT40 TDP1 no CPT	HT1080 IDH1KD tx	DT40 TDP1 CPT	IL-1B inflam inh	HT1080NT lethal
COc1ccc(CCNC(=O)c2cc(-c3ccc(Cl)cc3)on2)cc1OC	0%	.	-2%	.	.
CC(=O)NC(=S)NNC(=O)CCc1ccccc1	?	-5%	?	-7	0%
CCOC(=O)[C@]12CCC=C1N(Cc1ccc3c(c1)OCO3)C(=O)[C@H](CC(=O)NCC13CC4CC(CC(C4)C1)C3)C2	23µM*	?	?	?	?
COc1ccccc1NC(=O)Cc1ccc(-c2ccccc2)cc1	?	?	?	-80*	?
CCOc1cc(/C=N/Nc2nnc(C)n2N)ccc1O	-7%	23µM*	?	0	?
CC(=O)c1ccc(OCC(=O)NC2CCCN(Cc3ccccc3F)C2)cc1 (stereo unspecified)	?	-2%	-6%	-10	-4%
COC(=O)c1ccc2c(c1)NC(=O)CS2	-19%	9%	-23%	12	10%
COc1ccc(-c2cc(C(F)(F)F)n3nc(C)c(-c4ccccc4)c3n2)cc1OC	-25%	.	-13%	.	.
CC(=O)c1cccc(NC(=O)c2ccc(S(=O)(=O)N3CCCCC3)cc2)c1	18µM*	-5%	23µM*	-26	-2%
COc1cccc(CNC(=O)c2c(C)oc3ncnc(N4CCOCC4)c23)c1	-1%	.	14%	.	.
Cc1cc(C)c(S(=O)(=O)NCCc2csc3nc(-c4ccc(Cl)cc4)nn23)c(C)c1	18µM*	.	?	.	.
